Active and inactive are the calls of the source. Unless noted, no rule for the calls is given here.
Experiments:
[1] = system: Wnt5a (protein binding on small-molecule microarray); assay: small molecules binding Wnt5a protein – biophysical, small-molecule microarray, 635/667 nm fluorescence, primary screen (AID 1142); conditions: 635 nm fluorescence, higher = more signal;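 also: fluorescence read at 667 nm with signal to noise per printed feature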
[2] = ATP-based viability of Huh7 replicon cells – cell-based, CellTiter-Glo luminescence, basal, 48 h, cytotoxicity control for HCV replication inhibitor project, primary screen (AID 1143); conditions: higher = more signal, called active from +8 up or from −8 down;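 also: Huh7 hepatoma cells carrying a hepatitis C replication reporter with no stimulus; test concentration not given here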
[3] = Pseudomonas biofilm growth suppression – PAO1 strain, BacTiter-Glo luminescence, LB-PBS, primary screen (AID 1144); conditions: P. aeruginosa PAO1 biofilm, 12 h, higher = more signal
[4] = basal CRE-LacZ reporter activity in PC12 – cell-based, unstimulated, primary screen (AID 1145); conditions: no forskolin, luminescence, 4.5 h, higher = more signal, called active from +8 up or from −8 down
[5] = forskolin-driven CRE-LacZ activity in PC12 – cell-based, CRE-LacZ reporter, forskolin-stimulated, primary screen (AID 1146); conditions: luminescence, 4.5 h, higher = more signal, called active from +8 up or from −8 down;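 also: PC12 cells with 6xCRE LacZ reporter stimulated by forskolin 10 µM; beta-galactosidase reporter signal reflecting CREB driven transcription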
[6] = molecular target: Streptavidin (Streptomyces avidinii) (UniProt P22629); assay: compounds binding control protein streptavidin – biophysical, small-molecule microarray, 635/667 nm fluorescence, artefact control for SMM compound annotation, primary screen (AID 1147); conditions: higher = more signal;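 also: signal reflects streptavidin binding to arrayed compounds as a control protein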
[7] = probe aInhba binding on compound microarray – biochemical, small-molecule microarray, 635/667 nm fluorescence, primary screen (AID 1148); conditions: higher = more signal;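 also: score merges 667nm spot fluorescence with signal-to-noise for antibody binding to printed compounds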
Torsin-1A (Homo sapiens) [8] = molecular target: Torsin-1A (Homo sapiens) (UniProt O14656); assay: TOR1A wild-type binding on microarray – cell lysate, small-molecule microarray, lysate, 635/667 nm, primary screen (AID 1149); conditions: COS7 hTOR1A-WT lysate, 635 nm fluorescence, higher = more signal
Torsin-1A (Homo sapiens) [9] = molecular target: Torsin-1A (Homo sapiens) (UniProt O14656); assay: torsin A mutant lysate binding on microarrays – cell lysate, small-molecule microarray, COS7 lysate, 635/667 nm fluorescence, primary screen (AID 1150); conditions: COS7 hTOR1A mutant lysate, 635 nm fluorescence, higher = more signal;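 also: score pools 667 nm emission and signal to noise measuring lysate protein binding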
[10] = system: Sonic hedgehog protein (Shh); assay: Sonic hedgehog microarray binding compounds – biochemical, small-molecule microarray, 635/667 nm fluorescence, primary screen (AID 1151); conditions: 635 nm fluorescence, higher = more signal;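 also: Shh protein binding to compounds spotted on small-molecule microarray slides; score combines spot fluorescence intensity with signal-to-noise across triplicate slides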
[11] = optical density shifts of acrAB sulA E. coli – strain DRC41, OD650, 48 h, E. coli filamentation inducer project, primary screen (AID 1152); conditions: higher = more signal, called active from +8 up or from −8 down;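 also: E. coli MC1000 strain DRC41 lacking acrAB efflux pump and sulA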
[12] = probe aLefty1 binding on compound microarray – biochemical, small-molecule microarray, 635/667 nm fluorescence, primary screen (AID 1153); conditions: higher = more signal;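 also: score merges spot fluorescence with signal-to-noise ratio from the scanned slide images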
[13] = plasmodial surface anion channel blockers, osmotic lysis – cell-based, P. falciparum Indochina, OD700, 1 h, primary screen (AID 1154); conditions: P. falciparum Indochina infected RBC osmotic lysis, higher = more signal, called active from +8 up or from −8 down
[14] = plasmodial surface anion channel blockers, osmotic lysis – cell-based, P. falciparum Indochina, OD700, 2 h, primary screen (AID 1155);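 also: lysis reports solute entry through the parasite surface anion channel PSAC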; conditions: P. falciparum Indochina infected erythrocytes, higher = more signal, called active from +8 up or from −8 down
[15] = changes in parasitized red cell lysis, either direction – P. falciparum Indochina, OD700, 3 h, PSAC antagonist project, primary screen (AID 1156); conditions: P. falciparum-infected erythrocytes, osmotic lysis, higher = more signal, called active from +8 up or from −8 down
[16] = plasmodial surface anion channel blockers, osmotic lysis – cell-based, P. falciparum Indochina, OD700, 18 h, primary screen (AID 1157); conditions: P. falciparum Indochina infected erythrocytes, osmotic lysis OD700, 18 h; higher = more signal, called active from +8 up or from −8 down
[17] = S6 kinase pathway phospho-S6 level changes – cell-based, A549, cytoblot, luminescence, serum-stimulated, primary screen (AID 1158); conditions: 5 h, higher = more signal;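 also: serum-stimulated A549 lung adenocarcinoma cells; signal is phosphorylated S6 detected by cytoblot immunostaining with HRP secondary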
[18] = molecular target: NADPH oxidase 2 (Homo sapiens) (UniProt P04839); assay: compounds shifting NOX2 Amplex Red fluorescence – cell-based, HEK293-NOX2, PMA-stimulated, NOX inhibitor project, primary screen (AID 1159); conditions: 45 min, higher = more signal, called active from +8 up or from −8 down; also: test concentration not given here
[19] = molecular target: NADPH oxidase 4 (Homo sapiens) (UniProt Q9NPH5); assay: compounds shifting NOX4 Amplex Red fluorescence – cell-based, HEK293-NOX4, tetracycline-induced, NOX inhibitor project, primary screen (AID 1160); conditions: HEK293-NOX4, Amplex Red H2O2 fluorescence, 45 min; higher = more signal, called active from +8 up or from −8 down
[20] = molecular target: NADPH oxidase 5 (Homo sapiens) (UniProt Q96PH1); assay: compounds shifting NOX5 Amplex Red fluorescence – cell-based, HEK293-NOX5, NOX inhibitor project, primary screen (AID 1161); conditions: HEK293-NOX5, ionomycin, 45 min, higher = more signal
Chain of NADPH oxidase 5 (Homo sapiens) (Q96PH1 whole entry, looked up): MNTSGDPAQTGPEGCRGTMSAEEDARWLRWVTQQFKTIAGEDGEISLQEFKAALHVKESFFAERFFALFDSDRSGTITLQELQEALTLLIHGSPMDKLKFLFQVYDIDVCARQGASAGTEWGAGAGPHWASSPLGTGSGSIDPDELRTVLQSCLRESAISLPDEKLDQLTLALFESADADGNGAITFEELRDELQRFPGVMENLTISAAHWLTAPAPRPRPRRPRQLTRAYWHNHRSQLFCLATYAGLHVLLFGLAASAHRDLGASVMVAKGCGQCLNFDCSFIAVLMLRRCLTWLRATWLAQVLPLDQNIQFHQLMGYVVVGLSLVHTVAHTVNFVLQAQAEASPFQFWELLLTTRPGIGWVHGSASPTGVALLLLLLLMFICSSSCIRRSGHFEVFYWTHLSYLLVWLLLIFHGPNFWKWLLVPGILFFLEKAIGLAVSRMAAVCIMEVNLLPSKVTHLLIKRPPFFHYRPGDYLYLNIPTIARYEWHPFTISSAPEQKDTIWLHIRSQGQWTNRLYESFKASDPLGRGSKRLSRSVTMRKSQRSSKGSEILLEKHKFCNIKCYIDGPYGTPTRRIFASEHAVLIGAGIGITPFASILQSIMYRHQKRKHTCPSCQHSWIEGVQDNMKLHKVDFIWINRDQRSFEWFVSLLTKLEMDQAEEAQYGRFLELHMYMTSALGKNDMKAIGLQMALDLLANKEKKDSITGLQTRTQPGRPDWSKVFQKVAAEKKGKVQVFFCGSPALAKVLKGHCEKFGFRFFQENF

Chain of NADPH oxidase 2 (Homo sapiens) (P04839 whole entry, looked up): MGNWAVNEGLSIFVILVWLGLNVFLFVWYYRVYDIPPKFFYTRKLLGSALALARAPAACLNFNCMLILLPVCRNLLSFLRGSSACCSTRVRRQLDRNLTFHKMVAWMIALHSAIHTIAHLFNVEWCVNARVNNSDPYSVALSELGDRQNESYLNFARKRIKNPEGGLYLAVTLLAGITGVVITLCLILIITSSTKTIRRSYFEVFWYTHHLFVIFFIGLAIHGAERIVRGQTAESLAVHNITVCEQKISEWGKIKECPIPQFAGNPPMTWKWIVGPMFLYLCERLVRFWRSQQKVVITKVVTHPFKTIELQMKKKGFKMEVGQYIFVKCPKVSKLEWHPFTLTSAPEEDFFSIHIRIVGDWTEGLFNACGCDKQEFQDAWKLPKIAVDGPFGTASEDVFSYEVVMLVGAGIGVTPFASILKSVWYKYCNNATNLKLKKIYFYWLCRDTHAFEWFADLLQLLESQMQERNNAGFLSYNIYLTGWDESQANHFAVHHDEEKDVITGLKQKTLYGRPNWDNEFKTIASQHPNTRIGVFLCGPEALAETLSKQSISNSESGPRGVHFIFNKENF
Chain of Streptavidin (Streptomyces avidinii) (P22629 whole entry, looked up): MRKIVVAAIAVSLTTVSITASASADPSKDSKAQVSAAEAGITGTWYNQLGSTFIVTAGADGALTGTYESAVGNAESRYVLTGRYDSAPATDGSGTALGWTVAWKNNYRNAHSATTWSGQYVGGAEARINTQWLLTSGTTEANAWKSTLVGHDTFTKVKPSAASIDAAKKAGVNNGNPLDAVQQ
Chain of Torsin-1A (Homo sapiens) (O14656 whole entry, looked up): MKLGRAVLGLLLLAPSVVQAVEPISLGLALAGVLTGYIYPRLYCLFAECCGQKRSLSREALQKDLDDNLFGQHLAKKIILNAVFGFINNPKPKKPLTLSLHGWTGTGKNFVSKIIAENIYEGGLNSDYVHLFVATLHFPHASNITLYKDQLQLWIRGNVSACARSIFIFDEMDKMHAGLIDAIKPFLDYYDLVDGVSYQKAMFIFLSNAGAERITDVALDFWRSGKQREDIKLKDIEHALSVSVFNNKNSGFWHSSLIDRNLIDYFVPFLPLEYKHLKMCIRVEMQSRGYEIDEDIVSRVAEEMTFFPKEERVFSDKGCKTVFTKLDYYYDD
Chain of NADPH oxidase 4 (Homo sapiens) (Q9NPH5 whole entry, looked up): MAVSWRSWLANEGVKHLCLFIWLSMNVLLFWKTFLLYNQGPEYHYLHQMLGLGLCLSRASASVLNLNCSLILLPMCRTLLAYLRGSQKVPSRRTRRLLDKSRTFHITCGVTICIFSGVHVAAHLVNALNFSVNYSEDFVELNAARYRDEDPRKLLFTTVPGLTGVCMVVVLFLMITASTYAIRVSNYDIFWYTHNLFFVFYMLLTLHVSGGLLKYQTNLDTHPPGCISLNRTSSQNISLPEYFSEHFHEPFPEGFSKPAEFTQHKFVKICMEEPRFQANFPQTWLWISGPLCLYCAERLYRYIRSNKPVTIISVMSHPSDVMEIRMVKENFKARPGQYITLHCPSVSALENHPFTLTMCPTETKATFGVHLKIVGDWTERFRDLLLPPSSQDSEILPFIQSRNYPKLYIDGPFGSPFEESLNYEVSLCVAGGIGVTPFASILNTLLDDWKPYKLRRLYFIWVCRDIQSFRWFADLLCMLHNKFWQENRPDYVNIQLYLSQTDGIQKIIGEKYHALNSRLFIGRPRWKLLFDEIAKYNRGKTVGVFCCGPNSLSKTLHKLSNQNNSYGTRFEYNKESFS

Structure (SMILES)	composite z-score [1]	z-score [2]	z-score [3]	z-score [4]	z-score [5]	composite z-score [6]	composite z-score [7]	composite z-score (Torsin-1A (Homo sapiens) [8])	composite z-score (Torsin-1A (Homo sapiens) [9])	composite z-score [10]	z-score [11]	composite z-score [12]	z-score [13]	z-score [14]	z-score [15]	z-score [16]	z-score [17]	z-score [18]	z-score [19]	z-score [20]
COc1ccc(OC[C@@H](CO)OC)cc1	0.131	0.314 (inactive)	0.86 (inactive)	0.562 (inactive)	0.17 (inactive)	0.495	-0.0962	0.373	0.304	0.577	0.261 (inactive)	-0.145	-0.578 (inactive)	-0.348 (inactive)	-0.566 (inactive)	-0.389 (inactive)	-0.51	0.712 (inactive)	0.422 (inactive)	0.133
COC(=O)[C@H](C)NC(=O)CCC1CC(OC(=O)NCc2cccc3ccccc23)CC2(CCCC(COC(=O)NCCC(C)C)O2)O1 (stereo not given in full)	0.0905	-0.842 (inactive)	-0.386 (inactive)	-0.522 (inactive)	-0.135 (inactive)	-0.224	-0.0695	0.181	0.205	0.683	0.782 (inactive)	0.423	6.93 (inactive)	0.663 (inactive)	-0.355 (inactive)	0.197 (inactive)	-0.463	1.74 (inactive)	0.703 (inactive)	1.52
Cc1ccc(C(C)C)n1C(=O)OC(C)(C)C	0.211	-0.841 (inactive)	-1.5 (inactive)	-0.708 (inactive)	0.686 (inactive)	0.963	-0.176	0.356	0.196	0.675	-0.241 (inactive)	-0.0934	-0.446 (inactive)	-1.44 (inactive)	-0.165 (inactive)	-1.53 (inactive)	1.04	-0.137 (inactive)	0.209 (inactive)	0.674
CC(C)=CCCC(C)=CCON=C1C[C@@H](O)[C@@H](O)[C@@H]2[C@@H]3C(=O)N(c4cccc(Oc5ccccc5)c4)C(=O)[C@@H]3CC[C@H]12	-0.022	-1.47 (inactive)	1.73 (inactive)	-0.205 (inactive)	-0.158 (inactive)	-0.11	-0.128	0.575	0.704	1.51	0.349 (inactive)	0.0363	2.26 (inactive)	1.25 (inactive)	0.17 (inactive)	0.722 (inactive)	0.34	-1.35 (inactive)	0.0399 (inactive)	-0.583
C[C@@H](c1ccccc1)N1C(=O)[C@H]2[C@H]3[C@H](O)[C@H](O)CC(=NOC[C@@H](O)COCc4ccco4)[C@H]3CC[C@H]2C1=O	-0.0017	0.523 (inactive)	1 (inactive)	1.5 (inactive)	0.81 (inactive)	-0.304	-0.253	3.17	2.95	1.65	-0.309 (inactive)	-0.201	2.04 (inactive)	-0.0645 (inactive)	0.33 (inactive)	0.332 (inactive)	-0.632	-1.37 (inactive)	0.529 (inactive)	0.122
CCN1C(=O)[C@H]2[C@H]3[C@H](O)[C@H](O)CC(=NOC[C@@H](O)[C@H]4O[C@@H]5OC(C)(C)O[C@@H]5[C@H]4O)[C@@H]3CC[C@H]2C1=O	-0.0165	0.297 (inactive)	0.685 (inactive)	-0.975 (inactive)	-0.799 (inactive)	0.245	-0.246	0.382	0.205	0.374	-0.352 (inactive)	0.0445	0.158 (inactive)	0.196 (inactive)	0.151 (inactive)	0.318 (inactive)	-0.102	-0.842 (inactive)	0.162 (inactive)	0.953
CC=CC1=C(CO)[C@H](O)[C@H]2O[C@H]2[C@@H]1O	0.0984	-0.0795 (inactive)	-0.549 (inactive)	-0.525 (inactive)	1.26 (inactive)	0.162	1.37	0.587	0.131	0.875	-0.412 (inactive)	-0.106	-0.312 (inactive)	0.367 (inactive)	-0.242 (inactive)	0.172 (inactive)	-0.325	0.623 (inactive)	-0.191 (inactive)	0.109
COC(=O)CC=C[C@@H](C)[C@@H](C=NOC(C)CN1CCCc2nc(C)c(C)cc21)NS(=O)(=O)c1ccc(C)cc1 (stereo not given in full)	0.448	-0.214 (inactive)	1.42 (inactive)	0.0013 (inactive)	0.541 (inactive)	-0.176	0.0982	0.308	0.309	0.791	0.364 (inactive)	0.119	2.52 (inactive)	0.584 (inactive)	0.201 (inactive)	0.49 (inactive)	-0.929	-0.134 (inactive)	0.283 (inactive)	-0.736
CO[C@H]1COC(=O)CCC[C@H](C)[C@@H](OC)COC(=O)CC=C[C@@H]1C	-0.0982	-0.0992 (inactive)	0.132 (inactive)	-0.394 (inactive)	-0.24 (inactive)	-0.256	-0.128	0.0956	0.861	1.34	0.0226 (inactive)	-0.17	-1.29 (inactive)	-1.22 (inactive)	-0.315 (inactive)	-2.45 (inactive)	-0.279	-0.123 (inactive)	-0.0115 (inactive)	0.344

From PubChem BioAssay
